Rows were chosen to be rich in hits. Some 9.2% of all compounds tested hit in one or more screens of this group.
KDM4E inh: blocks human JMJD2E demethylase activity. AID 2147. actives 1.6% (n = 230,000). JMJD2E catalytic domain, FDH-coupled NADH fluorescence (FDH is formaldehyde dehydrogenase). Potency, µM (top dose mostly 57.1 µM), inactives show at the highest dose activity change, negative = inhibition, usual class: inhibitors;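 also: 0% = wells with enzyme and -100% = buffer wells without enzyme; nearly all actives have a fitted effect of over 50% in size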
Target sequence (B2RXH2 1-337 limits assumed): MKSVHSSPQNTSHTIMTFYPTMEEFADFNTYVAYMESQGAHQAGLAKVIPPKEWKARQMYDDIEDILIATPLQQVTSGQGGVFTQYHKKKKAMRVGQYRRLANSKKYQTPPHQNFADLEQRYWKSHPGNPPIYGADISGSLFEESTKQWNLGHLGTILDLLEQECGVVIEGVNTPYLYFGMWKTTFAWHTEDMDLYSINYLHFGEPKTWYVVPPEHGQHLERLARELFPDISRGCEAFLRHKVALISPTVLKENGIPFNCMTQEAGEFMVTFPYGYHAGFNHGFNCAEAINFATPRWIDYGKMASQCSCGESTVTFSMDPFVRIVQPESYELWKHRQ
HTT ATP protect: cytoprotection in Huntington HTT-Q103 PC12 cell model; actives 0.14% (n = 230,000); PC12 HTT-Q103 induced, cytoprotection, ATP luminescence, 40 h; Potency, µM (titrated, usually from 56.4 µM), inactives show cytoprotection (ATP increase), usual class: activators; active = well fitted curve in the direction sought with a large enough effect; inconclusive = small, poorly fitted or top-dose-only effect, or another doubt; inactive = no such curve, though single readings can be large; an effect the other way counts as inactive or inconclusive; also: % of control where 0% means no effect; nearly all actives have a fitted effect of over 45% in size
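Quantitative HTS on tebufenozide-induced (100 nM) PC12 cells expressing HTTQ103 exon 1–GFP; compounds tested as a concentration series; survival measured via cellular ATP.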
HPGD inh: HPGD (human) dehydrogenase inhibition; actives 4.3% (n = 150,000); P15428; purified HPGD, NADH fluorescence kinetic, PGE2 substrate; Potency, µM, for the others: at the top dose activity change, negative = inhibition, most hits filed as inhibitors; AID 894; also: % is scaled to controls: 0 for no effect and ±100 for the full control effect
Target sequence (P15428 whole entry, looked up): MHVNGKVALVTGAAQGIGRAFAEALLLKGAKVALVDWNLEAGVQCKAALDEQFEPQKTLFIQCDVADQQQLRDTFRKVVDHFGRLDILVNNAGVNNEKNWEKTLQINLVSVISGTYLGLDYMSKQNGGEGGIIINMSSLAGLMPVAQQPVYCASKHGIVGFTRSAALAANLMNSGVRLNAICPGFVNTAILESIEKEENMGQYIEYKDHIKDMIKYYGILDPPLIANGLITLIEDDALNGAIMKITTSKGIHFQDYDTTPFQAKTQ
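20 nM HPGD preincubated 15 min at room temperature with compound in 50 mM Tris-HCl pH 8, 0.01% Tween 20. Started with 1 mM NAD+ and 30 uM prostaglandin E2; NADH fluorescence (360/450 nm) read 5 times over 30-s intervals, last minus first.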
HTT aggregate: reduces HttQ103-GFP aggregates in PC12 cells; Potency, µM (titrated, usually from 46.1 µM), for the others: at the top dose activity change, negative = inhibition, hits mostly inhibitors; PC12 HttQ103-GFP aggregates, Acumen cytometry, 40 h; AID 1688; actives 1.1% (n = 220,000); active = well fitted curve in the direction sought with a large enough effect; inconclusive = small, poorly fitted or top-dose-only effect, or another doubt; inactive = no such curve, though single readings can be large; an effect the other way counts as inactive or inconclusive; also: % is scaled to controls: 0 for no effect and ±100 for the full control effect; nearly all actives have a fitted effect of over 60% in size
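Inducible Q103 Huntingtin exon 1–GFP PC12 line, 1500 cells/well in phenol red free DMEM with 5% equine and 5% calf serum. Tebufenozide 100 nM induced expression; compounds titrated; aggregates quantified by cytometry.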
ALDH1A1 block: inhibitors of human aldehyde dehydrogenase 1A1 | P00352 | Purified ALDH1A1, NADH fluorescence, propionaldehyde substrate | Potency, µM (doses to about 75.3 µM), without a hit: top-dose activity, negative = inhibition, actives largely listed as inhibitors | actives 7.3% (n = 220,000);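 also: plate controls were no enzyme wells and a reference inhibitor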
Lamin A splicing: changes lamin A minigene splicing in HeLa cells; HeLa LMNA splicing GFP/RFP minigene ratio, 48 h; Potency, µM (highest dose often 46.1 µM), for inactives: top-dose ratio change, negative = inhibition, most hits filed as inhibitors; actives 0.01% (n = 200,000); AID 1487; active = well fitted inhibition curve with a large enough effect in the signal ratio, with a control signal flat, not every such curve was filed as active; inconclusive = small, poorly fitted or top-dose-only effect, or effect the other way, or a change in a side signal; the % refers to the signal ratio; also: % is scaled to controls: 0 for no effect and ±100 for the full control effect
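S3 HeLa cells stably expressing lamin A-EGFP splicing minigene plus DsRed2, 600 cells/well, 48 h compound exposure at 37C. Laser-scanning cytometry; analysed as GFP (500-530 nm)/RFP (575-640 nm) total intensity ratio; 0.5% DMSO vehicle.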
* = called active by the depositor; [ ] = remark or other dose. Unless noted, calls follow the shape of the dose curve; as a rule, active = well fitted inhibition curve with a large enough effect (not every such curve was filed as active); inconclusive = small, poorly fitted or top-dose-only effect, or another doubt; inactive = no such curve, though single readings can be large or run the other way. Potency is read from the fitted curve at half-maximal effect.

How did CCN1CCN(C(c2ccccc2)c2sc3nc(-c4ccco4)nn3c2O)CC1 (centres undefined) do in these assays?
Lamin A splicing: 0%[46 µM]

What do the screens show for `CC(C)OCCCn1c(SCc2cccc(Br)c2)nc2c(sc3ccccc32)c1=O`?
Lamin A splicing: 12%[46 µM]

How did CCOC(=O)C1CCN(Cc2ccccc2C(F)(F)F)CC1 do in these assays?
KDM4E inh: inconclusive; HTT ATP protect: -10%[0.074 µM]; HPGD inh: -5%; HTT aggregate: 9%[9.22 µM]; ALDH1A1 block: inconclusive; Lamin A splicing: 0%

How did COc1ccc(NC(=O)C(C)N2C(=O)c3ccccc3C2=O)cc1S(=O)(=O)N1CCOCC1 (centres undefined) do in these assays?
KDM4E inh: -3%; HTT ATP protect: -25%; HTT aggregate: -9%; ALDH1A1 block: -3%; Lamin A splicing: 16%[46 µM]

Results for Cc1ccc(-n2c(Cc3cccn3C)nnc2SCC(=O)NC2CCCCC2)cc1 ?
KDM4E inh: -3%; HTT ATP protect: -26%; HPGD inh: -4%; HTT aggregate: 29%; ALDH1A1 block: -1%; Lamin A splicing: 5%

Results for O=C(Nc1ccc(NC(=O)C2CCCCC2)nc1)c1cccs1 ?
KDM4E inh: 18%; ALDH1A1 block: 3%; Lamin A splicing: -21%[46 µM]

What do the screens show for `COc1ccccc1C1CC(c2cccs2)=Nc2ccccc2S1` (centres undefined)?
KDM4E inh: -2%; HTT ATP protect: 2%; HPGD inh: -4%; HTT aggregate: 8%; ALDH1A1 block: -3%; Lamin A splicing: -15%

What do the screens show for `CN(CCOC(=O)/C=C/c1ccco1)Cc1ccccc1`?
KDM4E inh: -26%; HTT ATP protect: 21%[10 µM]; HTT aggregate: 9%[9.22 µM]; ALDH1A1 block: 22µM*; Lamin A splicing: 2%[46 µM]

Results for CCN(CC)c1ccc(NC(=O)COc2ccccc2C#N)cc1S(=O)(=O)Nc1ccc(OC)cc1 ?
KDM4E inh: 3%; HTT ATP protect: -7%[10 µM]; HPGD inh: -21%; HTT aggregate: 13%; ALDH1A1 block: 22µM*; Lamin A splicing: -8%

How did O=C(CSc1nc2[nH]ncc2c(=O)n1-c1ccccc1)NCCc1ccccc1 do in these assays?
KDM4E inh: 11%; HTT ATP protect: 16%; HTT aggregate: inconclusive; ALDH1A1 block: inconclusive; Lamin A splicing: -1%[9.22 µM]

How did O=C(O)CCSCc1ccc(I)cc1 do in these assays?
HTT ATP protect: 13%[10 µM]; HPGD inh: -6%; ALDH1A1 block: 4%[13.5 µM]

What do the screens show for `Cc1ccc(S(=O)(=O)Nc2ccc(Br)cc2/C=N/n2cnnc2)cc1`?
KDM4E inh: -3%; HTT ATP protect: -26%; HPGD inh: -3%; HTT aggregate: 2.2µM*; ALDH1A1 block: 28µM*; Lamin A splicing: -24%

What do the screens show for `Cc1ccccc1OCC(=O)NCC(c1ccc(Cl)cc1)N1CCOCC1` (centres undefined)?
Lamin A splicing: -5%[46 µM]

How did Cc1ccc(C(=O)NC(C)c2ccccc2)o1 (centres undefined) do in these assays?
KDM4E inh: -9%; HTT ATP protect: -12%[10 µM]; HPGD inh: 22µM*; HTT aggregate: 4%; ALDH1A1 block: inconclusive; Lamin A splicing: -1%

What do the screens show for `CC1=CC(=O)CC(C)(C)C1(O)/C=C/C(C)=C\C(=O)O` (centres undefined)?
KDM4E inh: 2%; HTT ATP protect: 16%[1.9 µM]; HPGD inh: 0%; ALDH1A1 block: 5%

Results for CCNc1nc(NC(C)C)nc(N(C#N)CCOc2ccc(Cl)cc2Cl)n1 ?
KDM4E inh: inconclusive; HTT ATP protect: -5%; HPGD inh: -17%; HTT aggregate: 35µM*; ALDH1A1 block: -1%; Lamin A splicing: -9%

What do the screens show for `O=C(c1ccc(-n2cnnn2)cc1)N1CCCCC1`?
KDM4E inh: 1%; HTT ATP protect: 27%[10 µM]; HPGD inh: 16µM*; HTT aggregate: 7%; ALDH1A1 block: inconclusive; Lamin A splicing: 3%

Results for CC(=O)c1ccc(NC(=O)Nc2ccc(NS(=O)(=O)c3ccc(C)cc3)cc2)cc1 ?
KDM4E inh: -8%; HTT ATP protect: -26%; HTT aggregate: -9%; ALDH1A1 block: inconclusive; Lamin A splicing: inconclusive

Results for O=[N+]([O-])c1ccc(Oc2ccc(/C=N/O)cc2)nc1 ?
KDM4E inh: 3%; HTT ATP protect: -26%[10 µM]; HTT aggregate: -10%[9.22 µM]; ALDH1A1 block: 1%

What do the screens show for `Cc1ccccc1C(=O)NNC(=S)Nc1cccc(C(F)(F)F)c1`?
KDM4E inh: 1%; HPGD inh: -24%; HTT aggregate: 19%; ALDH1A1 block: 18µM*; Lamin A splicing: inconclusive

Results for c1ccc2c(c1)C(=Nc1ccc(N=C3c4ccccc4-c4ccccc43)cc1)c1ccccc1-2 ?
HTT ATP protect: -2%[10 µM]; HPGD inh: -4%; ALDH1A1 block: 17%[13.5 µM]

How did CN(C)C1(CNC(=O)COc2cccc(Cl)c2)CCCCC1 do in these assays?
Lamin A splicing: 27%[46 µM]

How did O=[N+]([O-])c1ccccc1S(=O)(=O)N1CCN(Cc2cc3c(cc2O)OCO3)CC1 do in these assays?
KDM4E inh: -10%; HTT ATP protect: -40%; HTT aggregate: 10%; ALDH1A1 block: 1.9µM*; Lamin A splicing: -26%[46 µM]

Results for Clc1cccc(-c2nnc3sc(-c4ccc5c(c4)OCO5)nn23)c1 ?
KDM4E inh: 2%; HTT ATP protect: -4%[0.074 µM]; HTT aggregate: 5%; ALDH1A1 block: 20µM*; Lamin A splicing: 5%

Results for CC(C)(CC(=O)N1CCN(c2ccc(Cl)cc2)CC1)CC1=NS(=O)(=O)c2ccccc2N1 ?
KDM4E inh: 13%; HTT ATP protect: -46%; HPGD inh: -5%; HTT aggregate: 11µM*; ALDH1A1 block: -19%; Lamin A splicing: 16%

What do the screens show for `O=C1/C(=C\c2ccco2)SC(=S)N1c1ccccc1`?
KDM4E inh: 20µM*; HPGD inh: -19%; HTT aggregate: 13%; ALDH1A1 block: 8.9µM*; Lamin A splicing: 1%

How did Fc1ccc(-n2c(Cc3ccccc3)nnc2SCc2nc(-c3cccs3)no2)cc1 do in these assays?
KDM4E inh: -9%; HTT ATP protect: 13%[10 µM]; HPGD inh: -18%; HTT aggregate: -19%; ALDH1A1 block: 14µM*; Lamin A splicing: -11%

What do the screens show for `COc1cc(OC)c(NC(=O)CSCc2nc(-c3ccc(OC)c(OC)c3)no2)cc1Cl`?
Lamin A splicing: -18%[46 µM]

What do the screens show for `O=C(c1ccco1)N1CCN(C(c2ccccc2F)c2nnnn2Cc2cccs2)CC1` (centres undefined)?
KDM4E inh: -2%; HTT ATP protect: 23%[10 µM]; HPGD inh: -5%; HTT aggregate: -2%; ALDH1A1 block: 18µM*; Lamin A splicing: -9%

Assay outcomes as filed in PubChem.
